# Results from PubChem BioAssay (Tox21).
# Values joined by “and” are separate entries in the source; they are usually repeats but may differ in a detail not shown here. Equal values may be shown once. Records with an inconclusive call do not appear. A number with no mark means an inactive call. Active and inactive are the calls of the source. Calls follow the shape of the full dose curve.
# Assay: qHTS assay to identify small molecule agonists of the hypoxia (HIF-1) signaling pathway - cell viability counter screen (AID 1224844); also: nearly all actives have a fitted effect of over 50% in size
# Settings: HRE-bla ME-180 viability, CellTiter-Glo luminescence, 17 h; series mostly up to 76.8 µM
# From the text: National Center for Advancing Translational Sciences [NCATS]
# NIH Chemical Genomics Center [NCGC]
# U.S. Environmental Protection Agency [EPA]
# National Institutes of Environmental Health Sciences [NIEHS]
# National Toxicology Program [NTP]
# U.S. Food and Drug Administration [FDA]
# Hypoxia-inducible factor-1 (HIF-1) is the major hypoxia-regulated transcription factor that controls cellular responses to low oxygen concentration. HIF-1 is composed of two subunits: hypoxia responsive HIF-1-alpha and constitutively expressed HIF-1-beta, which is also known as aryl hydrocarbon receptor nuclear translocator. During hypoxic conditions, HIF-1-alpha heterodimerizes with HIF-1-beta and translocates into the nucleus where the HIF-1 complex binds to the hypoxia-response element (HRE) and activates expression of target genes such as VEGF (vascular endothelial growth factor). The HIF-1 pathway is essential to normal growth and development, and is involved in the pathophysiology of cancer, inflammation, and ischemia.
# Using a beta-lactamase reporter-gene under control of the hypoxia response element, a cell-based assay [CellSensor(TM) HRE-bla ME-180 from Life Technologies, Carlsbad, CA] was used to measure hypoxia-induced signaling. Tox21 10K library compounds were measured for their ability to induce the reporter gene activity. The cytotoxicity of the Tox21 compound library against HRE-bla ME-180 cell line was tested in parallel by measuring cell viability using CellTiter-Glo assay (Promega, Madison, WI) in the same assay wells.
# Tox21 Assay Protocol Summary:
# HRE-bla ME-180 cells were dispensed at 2,000 cells per well in 6 uL of assay medium containing 0.5% dialyzed FBS into black wall/clear-bottom 1536-well plates using a Multidrop Combi (Thermo Scientific, Waltham, MA) dispenser. After the assay plates were incubated at 37C and 5% CO2 for 5 hrs, 23 nL of compounds dissolved in DMSO, positive controls or DMSO only was transferred to each well of the assay plate using a Pintool station (Kalypsys, San Diego, CA). The assay plates were incubated at 37C and 5% CO2 for 17 hrs. One uL of LiveBLAzerTM B/G FRET substrate (CCF4-AM) (Life Technologies) was added to each well using a Flying Reagent Dispenser (FRD, Aurora Discovery, San Diego, CA). After 2 hr incubation at room temperature, fluorescence intensity (405 nm excitation, 460 nm and 530 nm emissions) was measured using an Envision plate reader (PerkinElmer, Shelton, CT). For cytotoxicity, 4 ul/well of CellTiter-Glo reagent was added into the assay plates using an FRD. After 30 min incubation at room temperature, the luminescence intensity was measured using a ViewLux plate reader (PerkinElmer).
# % is scaled to controls: 0 for no effect and ±100 for the full control effect; potency is read from the fitted curve at half-maximal effect.
Structure (SMILES),Potency,"activity change, negative = cytotoxicity"
Nc1c(Cl)cc(Cl)cc1Cl,inactive,–
CCCCCCCCCCCCCCCCCC[N+](C)(C)Cc1ccccc1,24.8 µM (active),–
Cc1cc(O)c2ccccc2c1O,13.4 µM (active),–
CN(C)C(=O)C1(N2CCCCC2)CCN(CC[C@@]2(c3ccc(Cl)c(Cl)c3)CN(C(=O)c3ccccc3)CCO2)CC1,45.8 µM (active),–
CN(C)c1ccc(C2(c3ccc(N(C)C)cc3)OC(=O)c3cc(N(C)C)ccc32)cc1,inactive,–
CCOC(=O)O[C@H](C)OC(=O)c1ccc2c(c1)cc(C(=O)NC1CCN(C(C)C)CC1)n2Cc1cc(-c2ccc(Cl)s2)on1,28.9 µM (active),–
Clc1ccccc1C(c1ccccc1)(c1ccccc1)n1ccnc1,21.9 µM (active),–
COc1cc(-c2ccc(N=C=O)c(OC)c2)ccc1N=C=O,inactive,–
c1cc(C(c2ccc(OCC3CO3)cc2)c2ccc(OCC3CO3)cc2)ccc1OCC1CO1 (stereo not given),inactive,–
CCCCCCCCCCCCCCCS(=O)(=O)Oc1ccccc1,inactive,–
COc1cc(/C=C/C(=O)O[C@H]2CC[C@]34C[C@]35CC[C@]3(C)[C@@H]([C@H](C)CCC=C(C)C)CC[C@@]3(C)[C@@H]5CC[C@H]4C2(C)C)ccc1O,inactive,–
CCCCC(CC)COP(=O)(O)OCC(CC)CCCC (stereo not given),17.4 µM (active) and 5.49 µM (active),–
CCCCCCCCCCCCCCCC(=O)OC[C@H](O)[C@H]1OC(=O)C(O)=C1O,54.9 µM (active),–
CC(C)(C)CC(C)(C)c1ccc(OCCOCC[N+](C)(C)Cc2ccccc2)cc1,19.5 µM (active) and 9.52 µM (active),–
CC(C)n1nc(-c2cc3cc(O)ccc3[nH]2)c2c(N)ncnc21,1.9 µM (active),–
COc1ccc(-c2ccc3cc(C(=O)O)ccc3c2)cc1C12CC3CC(CC(C3)C1)C2,13.4 µM (active),–
C[C@H]1[C@H]2CC[C@H]3[C@@H]4CC=C5C[C@@H](N(C)C)CC[C@]5(C)[C@H]4CC[C@]23CN1C,inactive,–
Cc1nc(-c2ccc3c(c2)CCN(CCC2CCC(NC(=O)/C=C/c4ccc(F)cc4)CC2)CC3)no1 (stereo not given),inactive,–
OC1(c2ccc(Cl)c(C(F)(F)F)c2)CCN(CCCC(c2ccc(F)cc2)c2ccc(F)cc2)CC1,6.74 µM (active),–
Cc1onc(-c2ccccc2Cl)c1C(=O)N[C@@H]1C(=O)N2[C@@H]1SC(C)(C)[C@@H]2C(=O)O,inactive,–

Structure (SMILES),Potency,"activity change, negative = cytotoxicity"
CCc1cc(SCc2sc(-c3ccc(C(F)(F)F)cc3)nc2CN2CCN(c3ccc(OC)cc3)CC2)ccc1OCC(=O)O,3.89 µM (active),–
Nc1ccc(N)c2ccccc12,24.5 µM (active),–
CC(C)(C)CC(C)(C)c1ccc(O)c(Cc2ccc(Cl)cc2Cl)c1,9.52 µM (active),–
C=CC(=O)OCC(CO)(COC(=O)C=C)COC(=O)C=C,4.38 µM (active) and 17.4 µM (active),–
CS(=O)(=O)CCNCc1ccc(-c2ccc3ncnc(Nc4ccc(OCc5cccc(F)c5)c(Cl)c4)c3c2)o1,10.7 µM (active),–
CC(NN)c1ccccc1 (stereo not given),–,1.2% [at 15.8 µM]
Oc1ccc2c(c1)-c1ccccc1C2,inactive,–
Cc1cccc2c1cc1ccc3cccc4ccc2c1c34,inactive,–
O=C(Nc1cccc(C(F)(F)F)c1)c1cc(Br)cc(Br)c1O,19.5 µM (active),–
CCCCCOC(=O)CCCC,inactive,–
O=[N+]([O-])c1cc(Cl)c(Cl)c(Cl)c1Cl,inactive,–
CCCCCCCCCCCC(=O)NCCCN(C)C,49 µM (active),–
OCc1c[nH]c2ccccc12,inactive,–
COc1cccc2c1C(=O)c1c(O)c3c(c(O)c1C2=O)C[C@@](O)(C(=O)CO)C[C@@H]3O[C@H]1C[C@H](N)[C@H](O[C@@H]2CCCCO2)[C@H](C)O1,12 µM (active),–
COC(=O)c1cc(Cl)ccc1OC,inactive,–
COC(=O)C1=C(C)NC(C)=C(C(=O)OCCc2ccc(N3CCN(C(c4ccccc4)c4ccccc4)CC3)cc2)C1c1cccc([N+](=O)[O-])c1 (stereo not given),inactive,–
CC(=O)SC[C@@H](Cc1ccccc1)C(=O)NCC(=O)OCc1ccccc1,inactive,–
CC(C)(C)C(=O)OCOC(=O)C1N2C(=O)CC2S(=O)(=O)C1(C)C (stereo not given),inactive,–
CCCC1O[C@@H]2C[C@H]3[C@@H]4CCC5=CC(=O)C=C[C@]5(C)[C@H]4[C@@H](O)C[C@]3(C)[C@]2(C(=O)CO)O1 (stereo not given in full),49 µM (active) and 54.9 µM (active),–
CSc1ccc(C(=O)c2[nH]c(=O)[nH]c2C)cc1,inactive,–
